# Experimental data: the supplement of paper PMC11417369
# ± gives the standard deviation of the averaged measurements. The full ranking holds about 25,000 sequences; the median of “ln(normalized median fluorescence intensity)” is about 8.9, and the highest 2% start at about 10. For the sample, the highest values were picked, then their nearest neighbours and some sequences at random.
# Tested on: PfAP2-LT AP2 domain (GST-tagged)
# Assay: gcPBM binding intensity (ln(normalized median fluorescence intensity)); higher = stronger DNA binding
# Outline: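 Binding intensity is the highest Masliner-normalised natural-log median intensity over replicate spots in either probe orientation. To obtain it, GST-tagged P. falciparum DNA-binding domains made in E. coli were incubated for 1 h on an Agilent 4 × 180k array of primer-extended double-stranded 36-bp intergenic genomic probes plus negative controls. Detection used Alexa488 anti-GST antibody with scanning at 488 nm.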
row,Sequence,gcPBM binding intensity (ln)
1,TATATACATAAACACACACACACATATATATATATA [CACACA_site8707],9.89 ± 0.2
2,TTTATTAATAAACACACACACACACCCAAAATAAAA [CACACA_site7966],10.2 ± 0.18
3,TAAATACATTTATGTACACACACATAGATGTATATT [CACACA_site5618],9.22 ± 0.36
4,TAAACATACAGATACACACACACACCCACAGAGACA [CACACA_site4429],10.15 ± 0.028
5,TTAAATAAGTAATTATGTACATATAATATTCTTTAT [XGTACX_site5280],8.6 ± 0.42
6,GAACAAACAAAGAAAGAACACACATACACAATATAC [CACACA_site8918],9.6 ± 0.38
7,CTAGCAAATACATACACACACACACCCATACATATA [CACACA_site3496],9.95 ± 0.18
8,ATATATATATATATATGTACATATATTCGATTATTA [XGTACX_site557],9.695 ± 0.035
9,TACACGCATAAACACACACACACACCCATATATATA [CACACA_site8114],10.24 ± 0.05
10,AATTAAAATACAAATGTATGCATGTCTCATATAGAA [TGCATGCA_site822],8.78 ± 0.43
11,ATTATGGATACATAAACACACATATATATAAAAAAA [CACACA_site4303],9.04 ± 0.43
12,TATTTTATCATTTGCACACGCACACCGACATAAAAA [CACACA_site4348],9.26 ± 0.28
13,TATACTTTATATATTTTGTATATATATTTTTTTTAT [TGCATGCA_negctrl_site530],8.8 ± 0.48
14,TTTCCCATAGGAAAAACACACATATATTATATATAA [CACACA_site1981],8.57 ± 0.4
15,TTAACAAATAGACACACACACACACGCAAAAAAAAA [CACACA_site6387],10.3 ± 0.33
16,CACATACCCATACAAACACACATTATATATATATAT [CACACA_site4965],9.56 ± 0.33
17,TAATTATGCGGACACACACACACACCCAACTAAAAA [CACACA_site5427],9.9 ± 0.26
18,TATACACGCGGACACACACACACACGCAAAAAAAAA [CACACA_site6377],10 ± 0.23
19,ATAAATAAATAAGTACATATATATATGTATATATAT [TGCATGCA_negctrl_site223],9.05 ± 0.42
20,AAAATTTATAGTATGGTGCATAAAAATATATATATA,8.82 ± 0.46
21,TATATCTCATAGTATACACACACACCCACCCACATA [CACACA_site8513],9.9 ± 0.23
22,CATATAATTATTTTCACACATATAACTACATCTATA [CACACA_site5915],8.82 ± 0.43
23,CAAACATTTTAATGTACACACACCCACAGACAAACA [CACACA_site5522],9.57 ± 0.13

row,Sequence,gcPBM binding intensity (ln)
1,ATTTAATACAAATACACACACAAATAAATACAGATA [CACACA_site5956],9.47 ± 0.26
2,ATATATATTTTAATAACACACATATATTATATTATA [CACACA_site4387],8.7 ± 0.38
3,ATTAAACCGTGGGAGCACACACACACACACACACAT [TGCATGCA_negctrl_site72],10.6 ± 0.4
4,TTTCTAATTTATATCACACACATATATAAATAGTAA [CACACA_site6156],8.72 ± 0.42
5,TAGGAAAAGAAAAGCACACACATAAATAGATATATA [CACACA_site6382],9.43 ± 0.54
6,CATACACAGAAACACACACACATATATATATATATA [CACACA_site4519],10.2 ± 0.3
7,ATGTTCTTTAAAACCACACACCCCCCAACCCCCCTC [CACACA_site2373],10.1 ± 0.13
8,ACCATACATACATACACACACACACGCATATTTATA [CACACA_site7386],10.1 ± 0.29
9,ATAATTAGGGTGTATTTCATTTCATTTCATTTTATT [CACACA_negctrl_site1418],9.04 ± 0.4
10,GGATTTTAATGAACACGTACATAAAATTAAATAAAT [XGTACX_site7023],8.73 ± 0.45
11,GGTACATACAGACACACACACAAAAAAAAAAAAATA [CACACA_site6844],9.81 ± 0.64
12,AAAAAAAAATTAAAAACACACATATATATATATATA [CACACA_site1580],9.73 ± 0.014
13,TATGAATATCTATACACACACATATATATACTCACT [CACACA_site1597],9.39 ± 0.36
14,CACCATGATACATACACACAGACATATACGCATTCA [CACACA_site1008],9.46 ± 0.18
15,TATATACAGAAACACACACACACATATATATATATA [CACACA_site2247],10.15 ± 0.057
16,AACATATACACGAACACACACACATATAAATAAATA [CACACA_site6380],9.87 ± 0.23
17,AGGATATGCAGACACACACACATATATATATATATA [CACACA_site2201],10.3 ± 0.23
18,GTTTGATTAAACTTGACACACATATATATAAATATA [CACACA_site1784],8.71 ± 0.44
19,ATAAATACAGATAACACACACATATATATATATATA [CACACA_site5431],10.225 ± 0.0071
20,AATAATAAACACAATCAAATAAAATATGAAATATAA [GTGCAC_negctrl_site307],8.84 ± 0.49
21,ATACTTATGATAAATACACACTTGAAATTAAGGATT [CACACA_site4772],8.85 ± 0.37
22,TGAAATGATATATAAACACACATATATATATATATA [CACACA_site3511],9.62 ± 0.25
23,AAAAAAAAAAGAATAGCACACACACCGATATAAATA [CACACA_site8111],9.71 ± 0.37

row,Sequence,gcPBM binding intensity (ln)
1,TTTTTTTTCAAAAATACAAAAAAAAAAGAAAAAAAC [CACACA_negctrl_site625],8.5 ± 0.4
2,CATATATAAATATATACACACATACATACATACATA [CACACA_site5988],9.36 ± 0.4
3,TAACATGATATATAATGTACATATAAGATATTTATA [XGTACX_site4383],8.79 ± 0.45
4,CCCATGTAATATTAAACACACACTCATATAACACAA [CACACA_site7906],9.36 ± 0.26
5,TTTGTTGACGGACACACACACATACAGATATATATA [CACACA_site5292],9.4 ± 0.27
6,CGAAATCATATGTACACACACATATATATATATATA [CACACA_site2151],10.1 ± 0.18
7,TGCAATTGTAAAGGCGCACACATATATATATATATA [CACACA_site4894],10.2 ± 0.13
8,AACATACACATATACACACACACATATATACATATA [CACACA_site1093],9.89 ± 0.23
9,AAAAAAAAAAAACACACACACACATACAAAATATAT [CACACA_site1448],10.04 ± 0.071
10,TTAAACTTGAAACACACACACACACCCATATAAAAA [CACACA_site758],10.1 ± 0.064
11,TTATATATACCATAATGTACTCTATTATATAAAAAA [XGTACX_site7464],8.41 ± 0.4
12,TACAATCTTTCATTATGTACTTAACATTTTTTCTGT [XGTACX_site8752],8.85 ± 0.52
13,TATACACCCGGACACACACACATATATATATATATA [CACACA_site5030],10.36 ± 0.028
14,AAATGTACAGGACGCACACACATATTTATATTTATA [CACACA_site7689],9.53 ± 0.3
15,AAAAAAAAAAAACATACACACATACATACCTATATA [CACACA_site6575],9.33 ± 0.3
16,AATAATAACAAATGAACACACATATATATGAGCAAA [CACACA_site2121],9.13 ± 0.41
17,ATAATATGAAAACACACACACACACTAGAAAAAAAA [CACACA_site5153],10.2 ± 0.27
18,TATATATATATATATACATGCATCATTGTTCACCTT [TGCATGCA_site177],10.2 ± 0.35
19,TTTTATGCTCAATTATTAAGAAATACTTTTTCTTCC [XGTACX_negctrl_site208],8.45 ± 0.68
20,TGAAAATATTTTATATGTACATATATTATCAATACA [XGTACX_site92],8.64 ± 0.38
21,CACAAACAAAAACACACACACACACCCACAAAAATG [CACACA_site2429],10.2 ± 0.34
22,CGCACCCAAATATATACACACATATATATATATATA [CACACA_site1651],10.1 ± 0.16
23,AATATAAGCAAATACACACACACATATAAATATGTA [CACACA_site7741],9.85 ± 0.35

row,Sequence,gcPBM binding intensity (ln)
1,ATACACTTTTATATATCAATACATTATGTATTAAGT [CACACA_negctrl_site421],8.86 ± 0.35
2,GTTTAAAATCTTTGCACACATATAAATAAATATATT [CACACA_site2555],8.9 ± 0.41
3,TAATAAATAAATGACACACACACACGCAAAAAAAAA [CACACA_site7275],9.94 ± 0.19
4,ATAAGTGTATAAAAATGTACGTGTATAAAAATATGT [XGTACX_site8235],9.06 ± 0.43
5,GTAATATATACAAAATGTACAAAACAATAACATGAT [XGTACX_site8575],9.2 ± 0.52
6,AAAATACATGGACACACACACACACCGATATATATA [CACACA_site5885],10.4 ± 0.21
7,AGTAAAAGAAAGCACACACACATGTATTTATGTATG [CACACA_site5998],9.71 ± 0.42
8,ACACATACATATACATACACATTGTTTTCATGCATC [XGTACX_negctrl_site126],9.2 ± 0.39
9,AAAAAATAAATAAATAGTACTTTAAAAGAAAAAAAA [XGTACX_site5051],8.55 ± 0.51
10,AAAAACAACACAGATAAATTAACACACACACACATA [XGTACX_negctrl_site588],10.1 ± 0.12
11,TTCTGAACAAAATTATATATTTATTTTTATTTTCAT [CACACA_negctrl_site422],8.48 ± 0.5
12,AATAATATATTTAGGGGTACATAATAATATATTTTA [XGTACX_site8366],8.66 ± 0.3
13,AAAAAAAAAAGACACACACACAAAAAAAGATATATA [CACACA_site6645],9.9 ± 0.38
14,TGGTTACTGTCATTAGTTATTTCTTGTTGACAATTA [CACACA_negctrl_site416],8.79 ± 0.41
15,ATGAACAAGGGGCACACACACATTATGACTAATTTA [CACACA_site3204],9.6 ± 0.45
16,CGCATACACAGACACACACACACATATAAATATGTA [CACACA_site6444],9.98 ± 0.47
17,CGCGCACACGGACACACACACACACGGATATAAATA [CACACA_site7102],10 ± 0.4
18,GACAAAAAATTAAAATAAAATAATAATATAATAAAA [GTGCAC_negctrl_site234],8.55 ± 0.67
19,AAAAAAAACAAATACACACGCACACCGAAAAAAAAA [CACACA_site803],9.6 ± 0.39
20,TAATTTTTTAGACACACACACATATAAATATAAATA [CACACA_site6195],9.37 ± 0.34
